Source: PubChem BioAssay AID1376 (SRMLSC, 2008)
The campaign covered roughly 220,000 compounds. About 530 (0.24%) were called active. Cut-off read from the data, not from the text of the source: active = inhibition above about 13%; inconclusive = no clear call, values can overlap the other calls; inactive = below that. The full list was thinned out, with actives kept by preference. Potency and affinity values are given separately.

target: Bifunctional protein GlmU (Mycobacterium tuberculosis (strain ATCC 25618 / H37Rv)) (UniProt P9WMN3); experiment: inhibition of mycobacterial GlmU enzyme – biochemical, glucosamine-1-phosphate acetyltransferase (AID 1376);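 note: 0% = complete reaction with vehicle and 100% = reaction without substrate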; details: M. tuberculosis GlmU acetyltransferase enzyme assay; hits give high values;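 tested at 30 µM in the primary screen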
Sequence (P9WMN3 whole entry, looked up): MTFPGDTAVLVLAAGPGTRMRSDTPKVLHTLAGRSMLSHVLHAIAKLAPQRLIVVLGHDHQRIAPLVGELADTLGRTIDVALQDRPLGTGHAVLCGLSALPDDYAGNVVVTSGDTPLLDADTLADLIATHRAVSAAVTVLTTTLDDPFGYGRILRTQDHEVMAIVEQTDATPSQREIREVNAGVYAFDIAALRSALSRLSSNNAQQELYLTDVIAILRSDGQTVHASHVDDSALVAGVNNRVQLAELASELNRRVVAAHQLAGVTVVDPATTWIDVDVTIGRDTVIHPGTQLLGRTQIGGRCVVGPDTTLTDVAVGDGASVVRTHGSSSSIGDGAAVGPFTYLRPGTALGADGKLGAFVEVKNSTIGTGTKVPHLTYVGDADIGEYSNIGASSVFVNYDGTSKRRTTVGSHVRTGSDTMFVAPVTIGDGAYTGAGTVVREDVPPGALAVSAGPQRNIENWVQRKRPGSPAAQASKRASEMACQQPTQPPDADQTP

SMILES	inhibition
COc1ccc(C)cc1S(=O)(=O)Nc1ccc2c(c1)OCO2	3.25% (inactive)
O=C(OCC1O[C@@H](OC(=O)c2cc(O)c(O)c(O)c2)[C@@H](OC(=O)c2cc(O)c(O)c(O)c2)[C@@H](OC(=O)c2cc(O)c(O)c(O)c2)[C@@H]1OC(=O)c1cc(O)c(O)c(O)c1)c1cc(O)c(O)c(O)c1 (some centres undefined)	7.78% (inactive)
O=C1CC(=O)N(c2cccc(F)c2)N1	8.59% (inactive)
O=C(CCC(=O)OC(C(=O)c1ccccc1)c1ccccc1)Nc1ccccc1 (centres undefined)	-0.93% (inactive)
COCCCNc1ncnc2nc[nH]c12	-2.31% (inactive)
CC(C)(O)C#Cc1ccc(CN2CCN(Cc3ccccc3)C(CCO)C2)s1 (centres undefined)	3.34% (inactive)
CC1(c2ccccc2)CC(C)(C)N2C(=O)Cc3cccc1c32 (centres undefined)	2.59% (inactive)
Cc1nc2cccc(C(=O)NCc3ccccc3)c2o1	-4.24% (inactive)
O=C1NC(=O)/C(=C\c2ccc(O)cc2O)S1	12.9% (active)
CCC1(C)Cc2c(C#N)c(N)n(-c3ccccc3)c(=S)c2CO1 (centres undefined)	6.07% (inactive)
CC1=C(C(=O)Nc2ccccc2)C(c2cccs2)n2nnnc2N1 (centres undefined)	-3.97% (inactive)
Cc1cc(C)c2c(=O)n(CC(=O)Nc3cccc(F)c3)sc2n1	9.3% (inactive)
S=c1[nH]nc(COc2ccccc2)n1/N=C/c1ccco1	3.61% (inactive)
CCCc1ccc(C(=O)NNC(=O)c2ccc(Cl)cc2)cc1	17.1% (active)
Cc1c(O)c2ccccc2oc1=O	1.82% (inactive)
CC(/C=C/c1ccccc1)=N\NC(=O)c1ccncc1	2.68% (inactive)
CN(C)Cc1c(O)ccc2c3c(c(=O)oc12)CCCCC3	0.45% (inactive)
Cc1cc2c(o1)CC(C)(C)CC2=O	1.91% (inactive)
COc1cc(NC(=O)c2cc3nc(-c4ccccc4)cc(-c4ccccc4)n3n2)cc(OC)c1OC	-2.98% (inactive)
Cc1ccc(-n2c(C)cc(/C=C3/C(=N)N4C(c5ccccc5)=CSC4=NC3=O)c2C)cc1	7.47% (inactive)
CCOC(=O)CSc1nc(C)c(C(C)=O)cc1C(N)=O	1.16% (inactive)
Cc1ccc(N2CCN(C(=O)Nc3cccc([N+](=O)[O-])c3)CC2C)cc1 (centres undefined)	5.55% (inactive)
COc1ccc(S(=O)(=O)N2CCOCC2)cc1NC(=O)COC(=O)c1ccc(C)s1	0.67% (inactive)
CN1C(=O)/C(=C/c2coc3ccc(O)cc3c2=O)SC1=S	2.74% (inactive)

SMILES	inhibition
O=C(O)c1cc2sccc2s1	1.23% (inactive)
CCOC(=O)c1c(C2CC2)csc1NC(=O)COC(=O)c1cnc(Cl)c(Cl)c1	4.42% (inactive)
CN(C)c1ccc(C=C(c2nnnn2-c2ccccc2)c2nnnn2-c2ccccc2)cc1	-2.49% (inactive)
COc1ccc(C(=O)Cc2ccc(OC)c(OC)c2)c(OC)c1	14.1% (active)
CCC(=O)NC1CCN(C(=S)NC)CC1	-4.03% (inactive)
COc1ccc2cc(-c3[nH]ncc3CN3CCCCO3)ccc2c1	-2.52% (inactive)
COc1ccccc1NC1=C(Cl)C(=O)N(c2ccccc2)C1=O	1.83% (inactive)
CCN=C1S/C(=C\c2cc(OCC)c(O)cc2Br)C(=O)N1CC	-1.66% (inactive)
Cc1ccccc1OCC(O)Cn1c(Br)nc2c1c(=O)[nH]c(=O)n2C (centres undefined)	1.77% (inactive)
C=C(Cl)COc1ccc2c(C)cc(=O)oc2c1	-5.17% (inactive)
CCSc1nc2ccccc2c(=O)n1C1CCOC(C)(C)C1 (centres undefined)	7.35% (inactive)
CCN(CC)c1ccc(N=Nc2ncn[nH]2)cc1	-1.86% (inactive)
CC(=O)Nc1ccc(C(=O)NNC(=O)c2cc([N+](=O)[O-])cc([N+](=O)[O-])c2)cc1	2.49% (inactive)
Cc1cc(C)c2c(=O)n(CC(=O)N3CCC(N4CCCCC4)CC3)sc2n1	-2.82% (inactive)
OC(COc1ccc(Br)cc1)CN1CCOCC1 (centres undefined)	-1.6% (inactive)
Nc1c(C(=O)Nc2nc3ccccc3s2)sc2nc(-c3cccs3)ccc12	-1.14% (inactive)
CN(CC(=O)Nc1cccc(F)c1)C(=O)CCCc1cccs1	-1.08% (inactive)
COc1ccc(C(C(=O)NC2CCCC2)N(CC2CCCO2)C(=O)Cn2nnc(-c3ccc(C)o3)n2)cc1 (centres undefined)	0.08% (inactive)
C=CCn1c(COc2ccccc2)nnc1SCC(=O)Nc1ccc(S(N)(=O)=O)cc1	0.44% (inactive)
CC1CCN(C(=O)CCCOc2ccc(Cl)cc2)CC1	-3.73% (inactive)
OC1(CNCc2cn[nH]c2-c2cc3ccccc3o2)CCCCC1	14.3% (active)
Cc1cc(C)c(C#N)c(SC2CCCCC2=O)n1 (centres undefined)	0.86% (inactive)
Cn1c(=O)c2c(ncn2CC(O)CNc2cccc(Cl)c2)n(C)c1=O (centres undefined)	-0.25% (inactive)
CC(=O)Nc1cccc(NC(=O)c2ccc([N+](=O)[O-])cc2Cl)c1	-7.61% (inactive)

SMILES	inhibition
CCC(C)NS(=O)(=O)c1ccc(S(=O)(=O)N(CCc2ccc(OC)c(OC)c2)Cc2cccs2)cc1 (centres undefined)	-1.89% (inactive)
CC1Oc2ccccc2C=C1/C=N/Nc1ccc(C(=O)O)cc1 (centres undefined)	4.4% (inactive)
Cc1nonc1C(=O)N/N=C/c1cccc(O)c1	-5.8% (inactive)
O=C(O)Cn1nc(-c2ccccc2)oc1=O	12.9% (active)
COc1ccccc1C1C(C(=O)NCc2ccccc2)=C(C)Nc2ncnn21 (centres undefined)	-0.29% (inactive)
O=C(O)/C=C/c1ccc(O)c(O)c1	5.24% (inactive)
O=C(O)c1cc(-c2ccc(/C=N/Nc3ccc(Cl)cc3)o2)ccc1Cl	-0.42% (inactive)
c1ccc(CNc2ncnc3c2ncn3C2CCCCO2)cc1 (centres undefined)	-1.2% (inactive)
O=C(O)c1ccccc1C(=O)Nc1cccc([N+](=O)[O-])c1	17.2% (active)
O=C(O)c1ccc(N=Cc2c(O)n(Cc3ccc(F)cc3)c(=O)[nH]c2=O)cc1	-1% (inactive)
Cn1cnc([N+](=O)[O-])c1Cl	2.48% (inactive)
Oc1cccc(C(=S)N2CCCCC2)c1	-2.56% (inactive)
Cc1ccc([N+](=O)[O-])cc1N=Nc1c(-c2ccc([N+](=O)[O-])cc2)[nH]n(C(N)=S)c1=O	0.14% (inactive)
COc1ccc(OC)c(-c2oc3ccccc3c(=O)c2O)c1	0.78% (inactive)
CCCNC(=O)c1nnsc1S(=O)(=O)c1ccc(Cl)cc1	10.7% (inactive)
COc1ccccc1NC(=O)c1cccc(S(=O)(=O)N2CCOCC2)c1	0.03% (inactive)
CCN(CC)C(=O)c1[nH]cnc1C(=O)N[C@@H](C)C(=O)OC(C)(C)C	-5.07% (inactive)
CC(C)S(=O)(=O)C/C(N)=N/OS(=O)(=O)c1ccc(Cl)cc1	0.64% (inactive)
Cn1ccnc1Sc1cc(NCCCO)c([N+](=O)[O-])c2nonc12	3.47% (inactive)
CCn1ncc(/C=C2/SC(=S)NC2=O)c1C	11.3% (inactive)
C=CCN1C(=NC(=O)CCC(=O)O)SC2CS(=O)(=O)CC21 (centres undefined)	0.93% (inactive)
C=CCOc1c(CNc2cccc(C(=O)O)c2)cccc1OCC	17.6% (active)
O=C(NC(=S)NNC(=O)c1ccccc1O)c1cccnc1	12.9% (active)
Cc1ccc(CNC(=O)CCS(=O)(=O)c2ccc(C)cc2)cc1	-0.32% (inactive)

SMILES	inhibition
CCOc1cccc(NC(=O)/C(C#N)=C\c2cccnc2)c1	-1.75% (inactive)
N#Cc1cc(N)ccc1-n1cccc1	13.7% (active)
O=C1C2C3C=CC(C3)C2C(=O)N1CCCCCCN1C(=O)C2C3C=CC(C3)C2C1=O (centres undefined)	-4.36% (inactive)
CN(C)c1nc(OCCNC(=O)Nc2ccccc2)nc(N2CCCCC2)n1	1.41% (inactive)
Cc1csc(N/N=C/c2ccc(O)c([N+](=O)[O-])c2)n1	13.8% (active)
CCCCC(=O)Nc1ccc(C(=O)Nc2ccc(S(=O)(=O)Nc3ccc(C)cc3)cc2)cc1	3.43% (inactive)
CCOC(=O)C1=C(C)N=C2SC(C)C(=O)N2C1c1ccc(OC(C)=O)c(OC)c1 (centres undefined)	5.74% (inactive)
Cc1noc(NS(=O)(=O)c2ccc(N/C=C\C(=O)c3ccc(F)cc3)cc2)c1C	4.6% (inactive)
C/C=C/C(=O)N1CC2(CC(c3cccc(NC(=O)/C(C)=C/C)c3)=NO2)C[C@H]1C(N)=O (some centres undefined)	3.31% (inactive)
COC(=O)c1c(C)n(-c2ccc(C)cc2)c2ccc(O)cc12	-3.11% (inactive)
c1ccc2oc(-c3[nH]ncc3CN3CCSCC3)cc2c1	0.41% (inactive)
COc1cc(/C=C2\SC(c3ccc(C)cc3)=NC2=O)ccc1O	7.11% (inactive)
COCCCNC(=O)/C(C#N)=C/c1ccc(OCC(=O)O)c(OC)c1	13.8% (active)
Cc1[nH]n(C2=NCCS2)c(=O)c1N=Nc1cccc(C(F)(F)F)c1	-0.55% (inactive)
O=C(O)c1cccc2c1NC(C(=O)O)C1CC(Sc3ccccc3[N+](=O)[O-])C(Cl)C21 (centres undefined)	30.8% (active)
CCOC(=O)C1=C(C)N(c2ccccc2)C(=O)C1	3.44% (inactive)
CCP(=O)(c1ccccc1)C(C)(C)O (centres undefined)	4.81% (inactive)
CCN(CC)c1ccc(C(=O)O)cc1	-1.49% (inactive)
Cc1c(Cl)c([N+](=O)[O-])nn1CCCC(=O)Nc1cccc(Cl)c1Cl	-3.35% (inactive)
COC(=O)/C(C(C)=O)=C(/C=C/C=C/N(C)C)N(C)C	6.24% (inactive)
C#CCNC(=O)C1CCN(c2cc(C)nc(-c3ccccc3)n2)CC1	-1.53% (inactive)
CN1CCN(c2ccc([N+](=O)[O-])c(Sc3nncn3C)c2)CC1	-2.97% (inactive)
